Reference: the supplement of paper PMC6555819

The sequences below were run on VDR:RXRa (NR concentration 270 nM, RXRa partner concentration 90 nM) (assay: PBM binding z-score (relative to random genomic background probes); higher = stronger binding; sequences stand for … in GC…GCGATTGACAGCGTAGAATGAAGG).
Procedure: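 Protein-binding microarray (Agilent 4x180K custom design, double-stranded 60-nt probes: 5' GC cap, 34-nt variable region, 24-nt constant primer region; full probe sequence given). Purified or IVT nuclear receptor:RXRα heterodimers (3:1 NR:RXRα, mostly 270:90 nM) or homodimers were incubated for 1 h in PBS with 2% milk and no ligand, then detected with Alexa488 antibodies. Fluorescence from o1-orientation probes (~5 replicates averaged) was converted to z-scores against 500 random hg19 background probes. Variable regions are seed direct-repeat (DR0–DR5) sites, all their single-nucleotide variants and half-site ablations.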

Sequence	PBM binding z-score
TTACCAAGGTGAAGGTCTTTGATCCCTCTGTAGA	-0.00925
CAAATTAGGTCAAAGGTCAAAGTCGAGCCAACCA	6.81
TCGAGTAGTTTACCAATGGGGCATTCAGCTTTCT	-0.0762
CCTACTGGACCAAAAAGGTCATTGATGCCGATAA	4.77
GCTAGTTGGTTAGTAAAAGGTCACACACCGGTCG	3.93
AGTCAAAGTTCAGGACGAGCTAACGTAAAGCACG	1.8
CAGACTAGGTCACCGGAAGGTCAAAGTCCGCATG	5.78
ACAGACAGGTGAGTGAAGGTAACTCAACTGGACG	-0.232
GTACCAAGGTGAAAAGGTCGTTGATGAGTAGGCG	2.59
TAGCCTGGGTCATTGGGCCAGTATAGTACGCATC	1.97
GCTTACGGGTCAAAGGTGATAGCATGAATAGAAT	4.42
ATCTCTAGGTAAAGTTCAGTTAAAGATCGATAGA	1.82
AGATTGAGGTTATACGTAGATCAGGGAAGAAAGT	1.23
CCTTACGGGTCAAGATTATAGCACGGGTGGTACG	2.9
CCTGCTAGGTGAATGGTCAGCTAAAGCAGCTCGC	-0.699
CGAACGAGGGCATGAGTTGGTAGCAAATGCCGAT	0.602
TCTAGTTGGACACGGAGGTCACACACGACGGGTA	3.76
GCTAGCAGGCCATTTCGGTCACTCAATGACGGGC	-0.644
GGAACGAGGGCAAGGTTGATAGCATCTGTCGACG	0.638
AGAATGAGGTTATCAAAGATCAGGGAAACGCTTG	1.12

Sequence	PBM binding z-score
GCGACTAGGGCATCAGCAGGTTACCATAACTTAA	-0.295
GCTATTAGCTGAAAGGGCAACCGAATGATTCTCG	-0.0457
CCGACTGGGGCAAATGTTACCATACTCAGTACGA	-0.22
CCTGCTAGGTCATGGTTAGCTAATCTACAGTATG	1.39
ACTAGCAGGCCAAGTTTGGGTCACTCCAACAAAG	0.642
AGTCAAAGTTCACTAGGTAACGCAAGATTCAGCT	3.39
TCATATAGGTAATACAGGTGAAACTCGGCATCTA	1.37
ATCTCTAGGGAAAGATAGTTCAGTGAATGCAAAT	0.156
GATACCGGGTCAAGGCCAGAGTACGCGTATTGAT	3.11
CCGACTGGGCCAAGGTCATTGATCAGTCAAAGCA	3
CGAACGAGGGCATGAGATGATAGCAAATGCCGAT	0.478
ATATCTAGGTTACATCCGGGTCATTCAGGCTATG	4.23
CGTCCAAGGTCAATGCTAGGTGAGTGAAAGCATT	3.69
CCTCGGAGGACAGAAGGTCAGAGCAGTCCGCTTT	1.82
GCTAGTTGGTAAGTAAAAGGTCACACACCGGTCG	3.82
TAGCCTAGGCCATTCAGGGGCCAGTATAGAAAGC	-0.423
CAAACTAGGTCAACGTCAAAGTCGGTTTGTGCCA	1.83
ATATGTAGGTTATCGGGTCGTTCAGTTTGCGCAT	3.89
ATCTCTAGGTAACAAGTTCAGTGAAAGAGAGGAC	2.13
GGAACAAGGGCATTCGAGTTGATAGCATGGCGAT	3.12
